About 530 (24%) of roughly 2,200 compounds were called active.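 The calls were made as follows: active = inhibition above a set limit at one or more concentrations of the dose series; inactive = inhibition under that limit at every dose.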 These entries were drawn from the full list. Results with a measured potency or affinity are listed apart.

This assay can be described thus: S. Typhimurium nonspecific reporter signal inhibition – Salmonella Typhimurium, GFP fluorescence, counter-screen for PhoP regulon inhibitor project, dose response (AID 2401).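 Also: S. typhimurium with Mg-insensitive nmpC-GFP reporter grown at 10 µM Mg2+; drop in reporter fluorescence reflects general culture growth inhibition.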 The conditions noted are these: 4 h; series mostly up to 150 µM. A general note: A counterscreen serves to expose hits that act by an unwanted route or on another target.
`CCOC(=O)c1ccccc1C(=O)N1CCOCCOCCOCC1`: the call was inactive. Under `CCOC(=O)c1c(-c2ccc(C)o2)csc1N` stands “inactive”; under `COc1ccc(C(=O)Nn2c(SCC(=O)N3CCC(C)CC3)nc3ccccc3c2=O)cc1`, “inactive”; under `Cc1ccc2nc(C)c(CN3CCN(c4ccc([N+](=O)[O-])cc4Cl)CC3)n2c1`, “inactive”. On to `Cc1ccc(NS(=O)(=O)c2ccc(N3C(=O)CCC3=O)cc2)cc1`, for which the compound was called inactive. Consider `O=S(=O)(Nc1ccc2c(c1)nc1n2CCN(Cc2ccccc2)C1)c1ccc(F)cc1`, for which the compound was classed as inactive. With `CSc1cccc(NC(=O)COc2cccc3ccccc23)c1`, the compound was called inactive. As for `O=S(=O)(NC1=NCCCCC1)c1cccs1`, the call was inactive. Under `O=C1CSc2ccccc2N1Cc1ccc(F)cc1` stands “inactive”. The result for `O=C(c1ccccc1S(=O)(=O)NCc1ccccc1)N1CCCC1` reads “inactive”.

Take `COc1ccc(C2CC(c3ccccc3)=NN2c2ccc(/C=N/NC(=O)c3ccncc3)cc2)cc1` (centres undefined): the compound was classed as inactive.

As to `NC(=O)c1c(N)sc2c1CCCCC2`, the outcome was inactive. Consider `CCOC(=O)C1=C(C)NC(=S)NC1c1ccc(OC(=O)c2ccco2)cc1` (centres undefined), for which the outcome was inactive. Turning to `Cn1c(C(O)c2ccc(Br)cc2)nc(Cl)c1Cl` (centres undefined), the result was inactive. For the compound `CN(C)C=NC(=O)c1[nH]c2ccc(Cl)cc2c1-c1ccccc1`, the result was inactive. Under `Clc1ccc(OCCN2CCN(c3ncnc4sccc34)CC2)cc1` stands “inactive”; under `O=C(Cc1ccc(Cl)cc1)NNS(=O)(=O)c1ccc([N+](=O)[O-])cc1`, “inactive”.

In the case of `N[C@H](CSCc1ccccc1)C(=O)Nc1ccc([N+](=O)[O-])cc1`, the result was inactive.

For `O=C(O)CCCCCN1C(=O)c2ccc(C(=O)O)cc2C1=O`, the result was inactive. The result for `CCOC(=O)c1c(C)[nH]c(C)c1C(=O)CSc1ncccn1` reads “inactive”; that for `COc1ccc(NC(=O)CSc2nccn2-c2ccccc2)cc1`, “inactive”; that for `COc1cc(OC)c(NC(=O)Nc2ccc(OC)c(OC)c2)cc1Cl`, “inactive”. The result for `O=[N+]([O-])c1nn(-c2cccc(Cl)c2)n(O)c1=NCc1cccnc1` reads “inactive”; that for `O=c1c(Cl)c(Cl)cnn1-c1ccccc1`, “inactive”. Under `CC1(C)CC(=O)C(C=Nc2ccc(Cl)cn2)=C(O)C1` stands “inactive”; under `Cn1cccc1CC(=O)NNC(=S)Nc1ccc(Cl)cc1`, “inactive”; under `Cc1cn([C@H]2C[C@H](N=[N+]=[N-])[C@@H](CO)O2)c(=O)[nH]c1=O`, “inactive”.

With `Cc1c(C)n(Cc2ccccc2)c2ncnc(NN)c12`, the compound was classed as inactive. For the compound `CCOCc1nnc(NC(=O)COC)s1`, the result was inactive. Take `O=c1c2ccccc2nnn1Cc1ccccn1`: the result was inactive. The result for `c1ccc(Oc2cc(-c3ccccc3)ncn2)cc1` reads “inactive”; that for `Oc1ccccc1NCC(O)Cn1ccc2ccccc21` (centres undefined), “inactive”. Consider `Cc1ccc2nc(Cc3ccc(N)cc3)[nH]c2c1`, for which the call was inactive. Regarding `COc1ccccc1NS(=O)(=O)c1cccc(C(=O)N/N=C/c2c(C)nn(-c3ccccc3)c2N2CCCC2)c1`, the result was inactive. `CCOc1ccc(S(=O)(=O)Nc2ccc(C(=O)N/N=C/c3c(C)nn(-c4ccccc4)c3N3CCCC3)cc2)cc1`: the result was inactive. Take `Cc1ccc(C(=O)N/N=C/c2ccc([N+](=O)[O-])s2)cc1`: the compound was classed as inactive.

As for `O=C(NC(=S)N1CCN(c2c(Cl)cccc2[N+](=O)[O-])CC1)c1cccs1`, the call was inactive.

For `O=C(c1ccccc1)c1nc2ccccc2n(CCCn2c(=O)c(C(=O)c3ccccc3)nc3ccccc32)c1=O`, the result was inactive. Under `CCc1cccc(C)c1NC(=S)NCc1cccn1C` stands “inactive”; under `COc1cccc2[nH]c3c(N4CCN(Cc5ccc6c(c5)OCO6)CC4)ncnc3c12`, “inactive”; under `O=C(NCc1ccco1)C1CC(=O)N(CCc2ccccc2)C1` (centres undefined), “inactive”. With `N#C/C(=C\c1ccc(F)c(F)c1)C(=O)NC1CCCCC1`, the result was inactive.

For the compound `CCSc1nc(C2CC2)cc(-c2cccs2)c1C#N`, the compound was called inactive. On to `CNc1nc(Sc2ccccc2)cc(C(F)(F)F)n1`, for which the call was inactive. The result for `Cc1cc(C)c2nc(NNC(=O)c3ccc(S(=O)(=O)N4CCCCC4)cc3)sc2c1` reads “inactive”; that for `O=S(=O)(Cc1ccccc1Cl)N1CCN(Cc2ccc3c(c2)OCO3)CC1`, “inactive”; that for `COc1cc(CNCc2cccs2)cc(Br)c1OC`, “inactive”.

For `Brc1cccc(CNCc2cccs2)c1`, the outcome was inactive. As for `COc1ccccc1CNc1nc2nc(C)c(C)c(=O)n2[nH]1`, the outcome was inactive.

In the case of `COc1ccc(CCNC(=S)Nc2cccc3ccccc23)cc1`, the compound was called inactive. Take `Cc1cccc(Nc2ncccc2C(=O)NCc2cccs2)c1C`: the call was inactive.

Turning to `Cn1c(=O)c(=O)n(C)c2cc(S(=O)(=O)Nc3ccc4c(c3)OCCO4)ccc21`, the outcome was inactive. For `COc1ccc(/C=N/NC(=O)CC(=O)NCc2cccnc2)cc1`, the result was inactive. Under `CC(=O)Nc1ccc(C(=O)N2CCN(C(=O)c3ccco3)CC2)cc1` stands “inactive”; under `COc1ccc(S(=O)(=O)Nc2ccc(F)c(F)c2)cc1Cl`, “inactive”. Take `OC(COc1ccc2c(c1)CCC2)Cn1cnc2ccccc21` (centres undefined): the compound was classed as inactive. Under `O=C(Nc1cccc(Cl)c1)Nc1ccc2c(c1)OCO2` stands “inactive”; under `O=S1(=O)CC(O)C(Nc2ccccc2Cl)C1` (centres undefined), “inactive”. As for `NC(=O)c1ccccc1N=Cc1ccccn1`, the compound was classed as inactive. Consider `CCCc1cc(=O)oc2cc(OCC(=O)N3CCc4ccccc43)ccc12`, for which the call was inactive. Turning to `CN1CCCC(OC(=O)c2ccc(Cl)cc2)C1` (centres undefined), the result was inactive. As for `O=C(/C=C\c1ccco1)Nc1nc(-c2ccccc2)cs1`, the call was inactive. The result for `Cc1cc(C)c2c(c1)NC(=O)C2(O)CC(=O)c1cccs1` (centres undefined) reads “inactive”. Take `O=C(c1ccc(-c2ccccc2)cc1)c1ccccc1C(=O)N1CCOCC1`: the result was inactive. Regarding `COc1ccc(/C=C/C(=O)NC(=S)NNC(=O)c2cnccn2)cc1`, the outcome was inactive. The result for `N#Cc1c(NC(=O)c2cnccn2)sc2c1CCCC2` reads “inactive”; that for `CC(=O)C1=C(C)NC(SCSc2ccccc2)=C(C#N)C1c1cccnc1` (centres undefined), “inactive”; that for `CC(=O)NC1C(c2nc3ccccc3s2)=C(c2ccccc2)C(=O)N1c1ccc(C)cc1` (centres undefined), “inactive”. Under `COc1cccc(-c2nc(-c3ccc(Br)o3)no2)c1` stands “inactive”; under `CCc1ccc(OCC(=O)Nc2ccc(-c3cc4ccccc4oc3=O)c(OC)c2)cc1`, “inactive”; under `Oc1ccc(/C=N/n2cnn(Cc3ccccc3Cl)c2=S)c(O)c1`, “inactive”. Under `CC(=O)Nc1cc(N=Cc2ccc(O)cc2O)c(Cl)cc1Cl` stands “inactive”. Regarding `Oc1ccc(/C=N/NC2=NCCCCC2)c(O)c1`, the compound was classed as inactive. Turning to `O=C(O)CCS(=O)(=O)c1ccc(-c2ccccc2)cc1`, the compound was classed as inactive.

These data come from PubChem BioAssay AID2401 (Southern Research Specialized Biocontainment Screening …, 2010).
